# Rows were chosen to be rich in hits. Some 2.5% of all compounds tested hit in one or more screens of this group.
# BJeLR viability: lowers viability of BJeLR cells; BJeLR fibroblasts viability, CellTiterGlo ATP luminescence, 48 h; HRASV12, hTERT and SV40 LT/ST transformed; viability loss activity score, % (test concentration not listed); AID 2275; 0.64% of 30,000 active; in the data active = viability loss activity score above about 50%;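 note: higher score means fewer live cells and less ATP luminescence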
# YB-1 expr inh: YB-1 expression inhibition. U2OS, qRT-PCR YB-1 vs CDIP delta delta Cp, 16 h; hits give high values; zero = DMSO, each unit about twofold. 0.37% of 30,000 active. AID 434959. delta delta Cp (YB-1 minus CDIP) (test concentration not listed);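 active = delta delta Cp rounded down to an integer at or above 3, about 3 SD of DMSO wells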;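 note: higher means less YB-1 transcript or more CDIP transcript relative to DMSO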
# MITF inh: inhibitors of MITF; 0.28% of 37,000 active; inhibition, % (concentration not given with the values); TRPM1 promoter luciferase, luminescence, 24 h; AID 2240; in the data active = inhibition above about 85%;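 note: human melanocyte line stably carrying TRPM1 promoter luciferase reporter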
# U2OS ROS induce: inducers of reactive oxygen species in cancer cells. U2OS ROS induction, H2DCF-DA fluorescence. ROS induction (% of piperlongumine), % at 10 µM. 2% of 46,000 active. AID 624156; in the data active = ROS induction above about 79%, passing the limit was not always enough
# A number is an active result; i = inactive; ? = inconclusive; nt = no result shown.
SMILES,BJeLR viability,YB-1 expr inh,MITF inh,U2OS ROS induce
COc1cc(NC(=O)COc2ccccc2[N+](=O)[O-])ccc1NC(=O)c1cccs1,nt,nt,i,132
CCCCc1nc2sc3c(Cl)ncnc3c2c2c1COC(C)(C)C2,i,nt,nt,113
COc1cc(C(=O)Nc2ccc(Oc3ncnc4sc(C)c(C)c34)cc2)cc(OC)c1OC,nt,nt,i,104
COc1cccc(OCc2nc(-c3ccc(OC)c(OC)c3)no2)c1,nt,nt,i,nt
O=C(CSCc1ccccc1)Nc1ccc(-c2nc3cccnc3s2)cc1,i,nt,nt,i
COc1ccc(-n2cc(-c3ccccc3)c3c(N4CCCCC4)ncnc32)cc1,i,nt,nt,116
COCCOC(=O)N1C(=O)[C@@]2(c3cc(C#Cc4ccc(OC)cc4)ccc31)[C@H](c1ccccc1OCCO)N1[C@H](c3ccccc3)[C@H](c3ccccc3)OC(=O)[C@H]1[C@@H]2C(=O)N1CCN(c2ncccn2)CC1,nt,i,nt,i
CC(C)(C)c1cc(-c2cccs2)c(C#N)c(SCC(=O)Oc2ccccc2)n1,i,i,i,i
N#Cc1ccc(CSc2nc(-c3cccs3)c3c(c2C(=O)O)CCCC3)cc1,i,i,i,i
COc1cc(CN(C)Cc2cccc3ccccc23)c([N+](=O)[O-])cc1OC,nt,nt,i,133
CCc1nc(-c2ccc(OC)cc2)cc2cc(OC)c(OC)cc12,i,i,i,109
CCCCn1c2ccccc2c2nnc(SCCN3CCOCC3)nc21,nt,nt,i,155
Cc1ccc(-c2nnc(-n3cnc4cc(C)c(C)cc43)c3ccccc23)cc1,i,3.8,i,i
CCC(Sc1nc2cc3c(cc2c(=O)n1Cc1ccco1)OCO3)C(=O)NCc1ccc(C)cc1 (stereo not drawn),i,nt,nt,i
CC1CCN(S(=O)(=O)Cc2ccccc2)CC1,i,nt,nt,i
CC1(C)C=Cc2c(cc3occ(-c4ccc5c(c4)OCO5)c(=O)c3c2O)O1,i,i,i,i
O=C(/C=C/c1ccc(O)cc1)OC[C@H]1O[C@@H](Oc2cc(O)c3c(c2)OC(c2ccc(O)cc2)CC3=O)[C@H](O)[C@@H](OC(=O)/C=C/c2ccc(O)cc2)[C@@H]1O (stereo partly drawn),i,i,i,165
O=C(Nc1ccccc1Br)c1ccccc1Oc1ccccc1,i,nt,nt,i
C=C(C)C(=O)O[C@H]1[C@H]2C(=C)C(=O)O[C@@H]2C[C@@H](C)/C=C/C(=O)[C@](C)(O)[C@@H]1OC(=O)C(=C)C,72,i,?,i
O=S(=O)(Nc1cccc(C2OCCCO2)c1)c1ccccc1,i,nt,nt,nt
CN1CCc2c(-c3cccs3)nc(OCc3ccccc3Br)c(C#N)c2C1,i,i,i,168
On1onc2c3cc(-c4ccccc4)nc3ccc21,61,i,i,i
COc1ccc([Si](C)(C)[C@H]2[C@H](CCO)O[C@@]3(C(=O)N(Cc4cccc(NC(=O)[C@H](C)O)c4)c4ccccc43)[C@@H]2C)cc1,nt,i,nt,i
CCOC(=O)c1cnc2cc(C(F)(F)F)ccc2c1N(C)Cc1ccccc1,i,i,i,i
Cc1ccc2c(c1)c1nnc(SCCN3CCOCC3)nc1n2Cc1ccccc1,nt,nt,i,113
SMILES,BJeLR viability,YB-1 expr inh,MITF inh,U2OS ROS induce
COc1ccc([Si](C)(C)[C@@H]2[C@@H](CCn3cc([C@H](O)c4ccccc4)nn3)O[C@]3(C(=O)N(Cc4ccc(N5CCC5=O)cc4)c4ccccc43)[C@H]2C)cc1,nt,i,nt,i
CCS(=O)(=O)CCSc1nc(-c2ccccc2)cc(-c2ccccc2)c1C#N,i,nt,nt,98
COc1ccccc1CNC(=O)c1nnc(Cc2ccc(F)cc2)o1,i,nt,nt,nt
CCc1nc(N)nc(N)c1-c1ccc(Cl)cc1,77,i,i,i
COc1ccc(-c2noc(CSc3nnc(-c4ccccc4)n3C)n2)cc1,nt,nt,i,125
O=C(c1ccccc1)N(c1ccc2oc(=O)sc2c1)S(=O)(=O)c1ccccc1,i,nt,nt,nt
C[C@@H]1CN([C@@H](C)CO)C(=O)c2cccc(NC(=O)CCCCCC(=O)Nc3ccccc3N)c2O[C@H]1CN(C)CC1CCCCC1,nt,i,i,82
CC(C)(C)c1ccc(-c2n[nH]c(=S)n2/N=C/c2ccccn2)cc1,i,nt,nt,nt
O=C(/C=c1\[nH]/c(=C/c2ccc(F)cc2)c(=O)[nH]c1=O)c1ccccc1,70,nt,nt,i
Cc1ccc2c(c1)c1nnc(SCCN3CCOCC3)nc1n2C,nt,nt,i,i
CC1Oc2c3c(c4c(-c5ccccc5)cc(=O)oc4c2C(=O)C1C)OC(C)(C)C=C3 (stereo not drawn),nt,i,nt,114
CCOC(=O)c1c(CN2CCCCC2)n(-c2ccccc2)c2cc(Br)c(OC)cc12,i,i,i,121

# Screening results: PubChem, Broad Institute
